In the library only some 19% were active in any assay of this set; here they are far more common.
ASM inhibitor – human S-ASM enzyme inhibition | placental ASM, HMU-PC fluorogenic substrate, 60 min | Potency, µM (doses to about 57.5 µM), for the others: top-dose activity change, negative = inhibition, hits mostly inhibitors | 0.006% of 340,000 active | AID 504937; also: potency is read from the fitted curve at half-maximal effect
Target sequence (P17405 47-631 limits assumed): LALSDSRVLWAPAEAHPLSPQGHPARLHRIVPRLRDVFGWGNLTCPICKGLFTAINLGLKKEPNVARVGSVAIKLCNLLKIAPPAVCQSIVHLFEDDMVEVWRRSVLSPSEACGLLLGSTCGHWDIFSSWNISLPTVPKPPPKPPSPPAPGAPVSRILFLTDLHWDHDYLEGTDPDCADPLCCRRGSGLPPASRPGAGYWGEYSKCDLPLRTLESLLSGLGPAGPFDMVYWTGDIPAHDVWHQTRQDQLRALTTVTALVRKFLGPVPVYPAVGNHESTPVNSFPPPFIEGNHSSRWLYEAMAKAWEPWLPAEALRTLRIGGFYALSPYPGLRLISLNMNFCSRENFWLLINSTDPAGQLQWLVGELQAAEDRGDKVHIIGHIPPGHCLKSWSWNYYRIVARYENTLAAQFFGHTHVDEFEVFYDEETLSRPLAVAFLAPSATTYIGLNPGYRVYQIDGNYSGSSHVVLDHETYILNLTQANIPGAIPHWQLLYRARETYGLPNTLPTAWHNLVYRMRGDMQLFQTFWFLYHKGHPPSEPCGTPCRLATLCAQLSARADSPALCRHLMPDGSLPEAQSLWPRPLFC
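Fluorescence read-out (Ex 386 nm, Em 447 nm) after stopping the reaction at pH 10. Enzyme: ASM from human placenta; substrate HMU-PC0, 9 uM final; 60 min, 37 °C. Compound preincubation 10 min, ambient temperature.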
DT40 TDP1 no CPT – qHTS for Inhibitors of human tyrosyl-DNA phosphodiesterase 1 (TDP1): qHTS in cells in absence of CPT | Potency, µM (doses to about 46.2 µM), for inactives: at the highest dose activity change, negative = growth inhibition, most hits filed as inhibitors | AID 686978, 2013 | DT40 Tdp1-/- hTDP1 cells, no CPT, ATP luminescence, 48 h | 15% of 420,000 active; also: potency is read from the fitted curve at half-maximal effect; % is scaled to controls: 0 for no effect and ±100 for the full control effect; nearly all actives have a fitted effect of over 55% in size
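Seeded 400 DT40-hTDP1 cells/well (vehicle DMSO, no 20 nM CPT); pinned compounds; ≥48 hr at 37 °C; CellTiter-Glo luminescence as viability measure.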
TDP1 cell CPT – DT40-hTDP1 cell growth loss with CPT; AID 686979; chicken DT40 Tdp1-/-;hTDP1 cells + 20 nM CPT, ATP luminescence, 48 h; 12% of 420,000 active; Potency, µM (doses to about 46.2 µM), inactives show at the highest dose activity change, negative = growth inhibition, actives largely listed as inhibitors; also: potency is read from the fitted curve at half-maximal effect; % is scaled to controls: 0 for no effect and ±100 for the full control effect; nearly all actives have a fitted effect of over 55% in size
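Cell growth measured by CellTiter-Glo luminescence after a minimum 48 h, 37 C compound exposure with 20 nM CPT in Tdp1-knockout DT40 cells stably expressing hTDP1, seeded 400/well; qHTS titration format.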
IL-1B inflam inh – inhibitors of inflammasome signaling (IL-1 beta secretion) | AID 743279 | activity change, % at 57.5 µM | THP-1 LPS/ATP IL-1B secretion, AlphaLISA, 16 h; active compounds read low | 4.7% of 360,000 active; in the data active = activity change below about -50%; inconclusive = mostly about -30% to -49%; also: % is scaled to controls: 0 for no effect and ±100 for the full control effect
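Secreted IL-1B measured by AlphaLISA bead assay after 16 h compound exposure of THP-1 cells; compounds (final up to 57.5 uM) added 1 h before LPS (250 ng/mL) and ATP (1.25 mM) stimulation; lower signal means less secretion.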
HepG2 viability – counter-screen for TGF-b inhibitors: cytotoxicity in HepG2 cells; Potency, µM (series often up to 46.1 µM), for the others: at the highest dose activity change, negative = cytotoxicity, hits mostly cytotoxic; 0.76% of 410,000 active; AID 588856; HepG2 CAGA-GFP viability, ATP luminescence, 18 h; also: potency is read from the fitted curve at half-maximal effect
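CellTiter-Glo luminescence gave cytotoxicity after 18 hours at 37 degrees C. The cells were HepG2 CAGA-GFP in 1% FBS DMEM, stimulated with 500 pg/mL TGF-beta after compound addition. %Activity was normalised to no-cell wells (complete cell-killing) and DMSO (no toxicity), and curves were fitted and classified.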
TGFb SMAD3 inh – TGF-b pathway inhibition | HepG2 CAGA-GFP TGF-b/SMAD3 reporter, GFP fluorescence, 18 h; TGF-beta stimulated, 500 pg/mL final | 1.2% of 410,000 active | Potency, µM (highest dose often 46.1 µM), for inactives: top-dose activity, negative = inhibition, most hits filed as inhibitors; also: potency is read from the fitted curve at half-maximal effect; % is scaled to controls: 0 for no effect and ±100 for the full control effect; nearly all actives have a fitted effect of over 65% in size
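HEPG2 CAGA-GFP reporter cells (1000/well, DMEM with 1% FBS) received compounds, then recombinant TGF-beta at 500 pg/mL final for 18 hours at 37 degrees C. Per-cell GFP summed per well was normalised to unstimulated and stimulated DMSO controls before curve fitting.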
Starred values were filed as active, the others as inactive. Unless noted, calls follow the shape of the dose curve; as a rule, active = well fitted curve in the direction sought with a large enough effect; inconclusive = small, poorly fitted or top-dose-only effect, or another doubt; inactive = no such curve, though single readings can be large; an effect the other way counts as inactive or inconclusive.

Cc1ccc(C(=O)NNC(=O)c2cccnc2SCc2cccc([N+](=O)[O-])c2)cc1 was read as ASM inhibitor -9%, DT40 TDP1 no CPT inconclusive, TDP1 cell CPT -5%, IL-1B inflam inh -4, HepG2 viability -16% and TGFb SMAD3 inh 4%.
Cc1ccc(NC(=O)CSc2nnc(C3CC3)n2N)cc1S(=O)(=O)N1CCOCC1 was read as ASM inhibitor -3%, DT40 TDP1 no CPT 8%, TDP1 cell CPT 14%, IL-1B inflam inh 0, HepG2 viability 11% and TGFb SMAD3 inh 2%.
Cc1ccccc1NC(=O)Cn1cc(S(=O)(=O)c2ccccc2)c(=O)c2ccccc21 was read as DT40 TDP1 no CPT -2%, TDP1 cell CPT 8%, HepG2 viability -4% and TGFb SMAD3 inh 18%.
For COc1cc(OC)cc(-c2nc3nc(C)c(CCC(=O)Nc4ccc(C)cc4C)c(C)n3n2)c1 the results were DT40 TDP1 no CPT -26%, TDP1 cell CPT 4%, HepG2 viability 3% and TGFb SMAD3 inh -14%.
Screening O=C(c1ccc(C(F)(F)F)cc1)C1CCCN(C(=O)CCn2cncn2)C1 (stereo unspecified) returned ASM inhibitor 0%, DT40 TDP1 no CPT -11%, TDP1 cell CPT -21%, IL-1B inflam inh 12, HepG2 viability 9% and TGFb SMAD3 inh 4%.
Screening Cc1cc2nc(-c3ccc(SCC(=O)Nc4ccc(S(=O)(=O)N5CCCC5)cc4)nc3)[nH]c2cc1C returned ASM inhibitor 16%, DT40 TDP1 no CPT 13µM*, TDP1 cell CPT -5%, IL-1B inflam inh 50, HepG2 viability -44% and TGFb SMAD3 inh -13%.
Screening COc1cc2c(cc1OC)C(c1cc(OC)c(OC)c(OC)c1)C1(O)C(=O)OCC1(O)C2 (stereo unspecified) returned ASM inhibitor -4%, DT40 TDP1 no CPT 0%, TDP1 cell CPT -1%, IL-1B inflam inh 11, HepG2 viability 3% and TGFb SMAD3 inh -3%.
Screening Cn1nc(-c2ccc(Cl)cc2)c2cc(C(=O)NCCCN3CCOCC3)sc21 returned ASM inhibitor -11%, DT40 TDP1 no CPT 18µM*, TDP1 cell CPT 16µM*, IL-1B inflam inh 0, HepG2 viability -11% and TGFb SMAD3 inh -19%.
`O=c1[nH]c(/C(Cl)=C/c2c(F)cccc2Cl)nc2cc(Cl)ccc12` gave ASM inhibitor 3%, DT40 TDP1 no CPT inconclusive, TDP1 cell CPT -14%, IL-1B inflam inh 22, HepG2 viability -62% and TGFb SMAD3 inh inconclusive.
`Cc1cccc(C(=O)N2CCC(Cc3ccccc3)CC2)c1[N+](=O)[O-]` gave ASM inhibitor 0%, DT40 TDP1 no CPT 6.5µM*, TDP1 cell CPT 8.2µM*, IL-1B inflam inh -87*, HepG2 viability -32% and TGFb SMAD3 inh -3%.
For CC1CC2OC2CC1COC(=O)C1CC2OC2CC1C (stereo unspecified) the results were ASM inhibitor -3%, DT40 TDP1 no CPT inconclusive, TDP1 cell CPT 16µM*, IL-1B inflam inh 17, HepG2 viability -2% and TGFb SMAD3 inh 4%.
For CN(C)c1cccc(C(=O)OCc2cc(=O)oc3cc(O)ccc23)c1 the results were ASM inhibitor inactive, DT40 TDP1 no CPT inconclusive, TDP1 cell CPT inconclusive, IL-1B inflam inh 32, HepG2 viability 9% and TGFb SMAD3 inh -7%.
O=C(N/N=C/c1cccs1)c1ccc2ccccc2c1 was read as DT40 TDP1 no CPT 21µM*, TDP1 cell CPT 15µM*, IL-1B inflam inh -19, HepG2 viability 2% and TGFb SMAD3 inh 20%.
`CSc1ccccc1C(=O)N1CCOCC1` gave ASM inhibitor 8%, DT40 TDP1 no CPT 0%, TDP1 cell CPT -6%, IL-1B inflam inh 11, HepG2 viability -15% and TGFb SMAD3 inh 5%.
`O=[N+]([O-])c1cc(Br)c(O)c(C=Nc2ccc(N3CCOCC3)cc2)c1` gave ASM inhibitor -2%, DT40 TDP1 no CPT inconclusive, TDP1 cell CPT -19%, IL-1B inflam inh 30, HepG2 viability 0% and TGFb SMAD3 inh 15%.
Screening CCC1=C(c2ccc(C)cc2)S(=O)(=O)N=C1N1CCC(C(=O)NCCc2ccc(Cl)cc2)CC1 returned DT40 TDP1 no CPT 10µM*, TDP1 cell CPT 13µM*, HepG2 viability -22% and TGFb SMAD3 inh 13µM*.
CCN(CC)S(=O)(=O)c1ccc2c(c1)[nH]c(=S)n2CC was read as ASM inhibitor 2%, DT40 TDP1 no CPT -28%, TDP1 cell CPT -11%, IL-1B inflam inh 0, HepG2 viability -5% and TGFb SMAD3 inh -10%.
CCCC(Oc1ccc(Br)cc1)c1nc2c3cc(OC)c(OC)cc3nc(=S)n2[nH]1 (stereo unspecified) was read as ASM inhibitor -5%, DT40 TDP1 no CPT inconclusive, TDP1 cell CPT inconclusive, IL-1B inflam inh 4, HepG2 viability 6% and TGFb SMAD3 inh inconclusive.
For CN(C)CCNc1cccc2sc3ccc(O)cc3c(=O)c12 the results were DT40 TDP1 no CPT 0.33µM*, TDP1 cell CPT 0.18µM*, IL-1B inflam inh -95*, HepG2 viability -58% and TGFb SMAD3 inh 4.5µM*.
Screening COCCNC(=O)c1cccc2c(-c3cccc(C(N)=O)c3)coc12 returned DT40 TDP1 no CPT inconclusive, TDP1 cell CPT inconclusive, IL-1B inflam inh 54, HepG2 viability -15% and TGFb SMAD3 inh 1%.
Screening COC(=O)c1ccc2nc(Nc3nc4c(F)cc(F)cc4s3)sc2c1 returned ASM inhibitor inactive, DT40 TDP1 no CPT 16µM*, TDP1 cell CPT inconclusive, IL-1B inflam inh 22, HepG2 viability -8% and TGFb SMAD3 inh -8%.
O=C(CN1CCCC1c1ccc2c(c1)OCCO2)NC(=O)Nc1ccccc1F (stereo unspecified) was read as ASM inhibitor -1%, DT40 TDP1 no CPT -24%, TDP1 cell CPT -17%, IL-1B inflam inh -5, HepG2 viability -16% and TGFb SMAD3 inh 5%.
`COc1ccccc1C(=O)NNC(=O)c1nn(Cc2ccccc2)c(=O)c2ccccc12` gave ASM inhibitor -1%, DT40 TDP1 no CPT inconclusive, TDP1 cell CPT 21µM*, IL-1B inflam inh 44, HepG2 viability -18% and TGFb SMAD3 inh inconclusive.
Screening Cn1cc(Br)c(C(=O)N/N=C/c2cc3ccccc3nc2Cl)n1 returned ASM inhibitor 0%, DT40 TDP1 no CPT 21µM*, TDP1 cell CPT inconclusive, IL-1B inflam inh -24, HepG2 viability 9% and TGFb SMAD3 inh -9%.

Screening data: PubChem BioAssay, National Center for Advancing Translational Sciences (NCATS)
